# Reference: the supplement of paper PMC8728848
# This is one part of a sample in which the strongest signals are shown more often than they occur.
# B1: 4F2hc (Homo sapiens), P08195 (protein)
# chain: WWHTGALYRIGDLQAFQGHGAGNLAGLKGRLDYLSSLKVKGLVLGPIHKNQKDDVAQTDLLQIDPNFGSKEDFDSLLQSAKKKSIRVILDLTPNYRGENSWFSTQVDTVATKVKDALEFWLQAGVDGFQVRDIENLKDASSFLAEWQNITKGFSEDRLLIAGTNSSDLQQILSLLESNKDLLLTSSYLSDSGSTGEHTKSLVTQYLNATGNRWCSWSLSQARLLTSFLPAQLLRLYQLMLFTLPGTPVFSYGDEIGLDAAALPGQPMEAPVMLWDESSFPDIPGAVSANMTVKGQSEDPGSLLSLFRRLSDQRSKERSLLHGDFHAFSAGPGLFSYIRHWDQNERFLVVLNFGDVGLSAGLQASDLPASASLPAKADLLLSTQPGREEGSPLELERLKLEPHEGLLLRFPYAA
# B2: Beta-Defensin 3 (Homo sapiens), P81534 (peptide)
# chain: GIINTLQKYYCRVRGGRCAVLSCLPKEEQIGKCSTRGRKCCRRKK
# Experiments:
# Test in all cases: glycan array binding signal (z-score within array); higher = stronger binding
# Conditions in all cases: glycan notation: IUPAC condensed, linker removed
# [1] = biological target: Fuc(a1-2)Gal(b1-4)GlcNAc(b1-2)Man(a1-3)[Fuc(a1-2)Gal(b1-4)GlcNAc(b1-2)Man(a1-6)]Man(b1-4)GlcNAc(b1-4)GlcNAc
# Method in brief: (§1)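 Columns mapping to the same glycan were averaged after glycan names were converted to IUPAC-condensed notation. The data come from 3228 arrays in the Consortium for Functional Glycomics database, limited to those with an available protein sequence. Binding is reported as a within-array Z-score averaged across arrays of one protein sequence and across linkers.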
# [2] = biological target: Fuc(a1-2)Gal6S(b1-4)Glc6S
# Method in brief: as §1
# [3] = biological target: Fuc(a1-2)Gal6S(b1-4)GlcNAc
# Method in brief: as §1
# [4] = biological target: Fuc(a1-2)[GalNAc(a1-3)]Gal(b1-4)Glc
# Method in brief: as §1
# [5] = biological target: Fuc(a1-3)[Gal(b1-4)]GlcNAc6S
# Method in brief: as §1
# [6] = biological target: Gal(a1-3)[Gal(a1-4)]Gal(b1-4)GlcNAc
# Method in brief: as §1
# [7] = biological target: Gal(a1-4)GlcNAc
# Method in brief: as §1
# [8] = biological target: Gal(b1-3)GalNAc(a1-3)[Fuc(a1-2)]Gal(b1-4)GlcNAc
# Method in brief: as §1
# [9] = biological target: Gal(b1-3)GlcNAc(b1-2)Man(a1-3)[Gal(b1-3)GlcNAc(b1-2)Man(a1-6)]Man(b1-4)GlcNAc(b1-4)GlcNAc
# Method in brief: as §1
# [10] = biological target: Gal(b1-4)GlcNAc
# Method in brief: as §1
# [11] = biological target: Gal3S(b1-3)GlcNAc
# Method in brief: as §1
# [12] = biological target: Gal3S4S(b1-4)GlcNAc
# Method in brief: as §1
# [13] = biological target: GalNAc(b1-3)Gal
# Method in brief: as §1
# [14] = biological target: GlcNAc(a1-4)Gal(b1-4)GalNAc
# Method in brief: as §1
# [15] = biological target: GlcNAc(b1-4)[GlcNAc(b1-6)]GalNAc
# Method in brief: as §1
# [16] = biological target: GlcNAc(b1-6)Gal(b1-4)GlcNAc
# Method in brief: as §1
# [17] = biological target: GlcNAc3Prop(b1-4)GlcNAc
# Method in brief: as §1
# [18] = biological target: GlcNAc6S(b1-3)Gal(b1-4)GlcNAc
# Method in brief: as §1
# [19] = biological target: Kdn(a2-6)Gal(b1-4)GlcNAc
# Method in brief: as §1
# [20] = biological target: Neu5Ac(a2-3)Gal(b1-3)[Fuc(a1-4)]GlcNAc
# Method in brief: as §1
# [21] = biological target: Neu5Ac(a2-3)Gal(b1-4)GlcNAc(b1-2)Man(a1-3)[Neu5Ac(a2-6)Gal(b1-4)GlcNAc(b1-2)Man(a1-6)]Man(b1-4)GlcNAc(b1-4)GlcNAc
# Method in brief: as §1
# [22] = biological target: Neu5Ac(a2-3)Gal(b1-4)GlcNAc(b1-3)GalNAc
# Method in brief: as §1
# [23] = biological target: Neu5Ac(a2-3)Gal(b1-4)[Fuc(a1-3)]GlcNAc(b1-6)[Neu5Ac(a2-3)Gal(b1-3)]GalNAc
# Method in brief: as §1
# [24] = biological target: Neu5Ac(a2-3)[GalNAc(b1-4)]Gal(b1-4)GlcNAc
# Method in brief: as §1
# [25] = biological target: Neu5Ac(a2-6)Gal(b1-4)GlcNAc(b1-2)Man(a1-3)[GlcNAc(b1-2)Man(a1-6)]Man(b1-4)GlcNAc(b1-4)GlcNAc
# Method in brief: as §1
# [26] = biological target: Neu5Ac(a2-6)Gal(b1-4)GlcNAc(b1-2)Man(a1-6)[Man(a1-3)]Man(b1-4)GlcNAc(b1-4)GlcNAc
# Method in brief: as §1
# [27] = biological target: Neu5Ac(a2-8)Neu5Ac(a2-8)Neu5Ac
# Method in brief: as §1
# [28] = biological target: Neu5Ac(a2-3)Gal(b1-3)GalNAc6S
# Method in brief: as §1
# [29] = biological target: Neu5Ac(a2-3)Gal(b1-3)GlcNAc
# Method in brief: as §1
# [30] = biological target: Neu5Ac(a2-3)Gal(b1-3)[Fuc(a1-4)]GlcNAc(b1-3)Gal(b1-3)[Fuc(a1-4)]GlcNAc
# Method in brief: as §1
# [31] = biological target: Neu5Ac(a2-6)Gal(b1-4)Glc
# Method in brief: as §1
# [32] = biological target: Neu5Ac(a2-6)Gal(b1-4)GlcNAc(b1-2)Man(a1-3)[GlcNAc(b1-2)Man(b1-4)GlcNAc(b1-2)Man(a1-6)]Man(b1-4)GlcNAc(b1-4)GlcNAc
# Method in brief: as §1
# [33] = biological target: Neu5Ac(a2-6)Gal(b1-4)GlcNAc(b1-2)Man(a1-3)[Man(a1-6)]Man(b1-4)GlcNAc(b1-4)GlcNAc
# Method in brief: as §1
# [34] = biological target: Neu5Ac(a2-6)Gal(b1-4)GlcNAc(b1-3)Gal(b1-4)GlcNAc
# Method in brief: as §1
# [35] = biological target: Neu5Ac(a2-8)Neu5Ac(a2-3)[GalNAc(b1-4)]Gal(b1-4)Glc
# Method in brief: as §1
# [36] = biological target: Neu5Gc(a2-3)Gal(b1-4)Glc
# Method in brief: as §1
Binder,glycan array binding signal (z-score) [1],glycan array binding signal (z-score) [2],glycan array binding signal (z-score) [3],glycan array binding signal (z-score) [4],glycan array binding signal (z-score) [5],glycan array binding signal (z-score) [6],glycan array binding signal (z-score) [7],glycan array binding signal (z-score) [8],glycan array binding signal (z-score) [9],glycan array binding signal (z-score) [10],glycan array binding signal (z-score) [11],glycan array binding signal (z-score) [12],glycan array binding signal (z-score) [13],glycan array binding signal (z-score) [14],glycan array binding signal (z-score) [15],glycan array binding signal (z-score) [16],glycan array binding signal (z-score) [17],glycan array binding signal (z-score) [18],glycan array binding signal (z-score) [19],glycan array binding signal (z-score) [20],glycan array binding signal (z-score) [21],glycan array binding signal (z-score) [22],glycan array binding signal (z-score) [23],glycan array binding signal (z-score) [24],glycan array binding signal (z-score) [25],glycan array binding signal (z-score) [26],glycan array binding signal (z-score) [27],glycan array binding signal (z-score) [28],glycan array binding signal (z-score) [29],glycan array binding signal (z-score) [30],glycan array binding signal (z-score) [31],glycan array binding signal (z-score) [32],glycan array binding signal (z-score) [33],glycan array binding signal (z-score) [34],glycan array binding signal (z-score) [35],glycan array binding signal (z-score) [36]
B1,-0.399,-0.953,-1.01,6.38,2.68,-0.32,-0.668,-0.507,3.66,-0.318,0.65,3.95,-0.631,-1.21,0.848,0.103,0.691,-1.04,0.863,1.08,-0.878,-0.993,3.35,-0.5,-0.141,5.26,-0.566,,,,,,,,,
B2,,,,,,,,,,,,,,,,,,,,,-0.484,,,,,,,1.18,-0.304,-0.364,-0.294,-0.583,-0.313,-0.64,-0.591,-0.025
